In paper PMC9911399, “Two distinct binding modes provide the RNA-binding protein RbFox with extraordinary sequence specificity”:
Where a chain is given by its changes, count along the chain named. In all, about 16,000 sequences were measured (“ka relative to ugcaugu”: median about 0.096, highest 2% from about 0.35 on). The entries come from a sample that favours the highest values as a whole.

T1: RBFOX1 RRM RbFoxmut (Fox-RRM*) (Homo sapiens, UniProt Q9NWB1 109-208, R118D;E147R;N151S;E152T)
T1 sequence: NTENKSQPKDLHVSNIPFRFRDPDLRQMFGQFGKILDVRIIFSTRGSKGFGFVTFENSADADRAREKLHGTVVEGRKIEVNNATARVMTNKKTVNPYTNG

B1: CUCACAU (DNA:RNA)
RNA: GGGAGACCGGAAUUCAGAUUGUCCCUCACAUUUAAAUCCCGUCGUAGCCACCA
DNA 1: CAATCTGAATTCCGGTCTCCC
DNA 2: TGGTGGCTACGACGGGATT
B2: AUGCAGC (DNA:RNA)
RNA: B1 RNA with C25A, C27G, A28C, C29A, A30G, U31C
DNA 1: CAATCTGAATTCCGGTCTCCC
DNA 2: TGGTGGCTACGACGGGATT
B3: AGUCCCU (DNA:RNA)
RNA: B1 RNA with C25A, U26G, C27U, A28C, A30C
DNA 1: CAATCTGAATTCCGGTCTCCC
DNA 2: TGGTGGCTACGACGGGATT
B4: GAAGUCC (DNA:RNA)
RNA: GGGAGACCGGAAUUCAGAUUGUCCGAAGUCCUUAAAUCCCGUCGUAGCCACCA
DNA 1: CAATCTGAATTCCGGTCTCCC
DNA 2: TGGTGGCTACGACGGGATT
B5: UGCCAGA (DNA:RNA)
RNA: B1 RNA with C25U, U26G, A28C, C29A, A30G, U31A
DNA 1: CAATCTGAATTCCGGTCTCCC
DNA 2: TGGTGGCTACGACGGGATT
B6: GUCGUGG (DNA:RNA)
RNA: B4 RNA with A26U, A27C, C30G, C31G
DNA 1: CAATCTGAATTCCGGTCTCCC
DNA 2: TGGTGGCTACGACGGGATT
B7: UUGUUGG (DNA:RNA)
RNA: B1 RNA with C25U, C27G, A28U, C29U, A30G, U31G
DNA 1: CAATCTGAATTCCGGTCTCCC
DNA 2: TGGTGGCTACGACGGGATT
B8: UCCUUGG (DNA:RNA)
RNA: B1 RNA with C25U, U26C, A28U, C29U, A30G, U31G
DNA 1: CAATCTGAATTCCGGTCTCCC
DNA 2: TGGTGGCTACGACGGGATT
B9: UUGGUUG (DNA:RNA)
RNA: B4 RNA with G25U, A26U, A27G, C30U, C31G
DNA 1: CAATCTGAATTCCGGTCTCCC
DNA 2: TGGTGGCTACGACGGGATT
B10: GUGGUGG (DNA:RNA)
RNA: B4 RNA with A26U, A27G, C30G, C31G
DNA 1: CAATCTGAATTCCGGTCTCCC
DNA 2: TGGTGGCTACGACGGGATT
B11: GUGGUUG (DNA:RNA)
RNA: B4 RNA with A26U, A27G, C30U, C31G
DNA 1: CAATCTGAATTCCGGTCTCCC
DNA 2: TGGTGGCTACGACGGGATT
B12: UCCGUCA (DNA:RNA)
RNA: B4 RNA with G25U, A26C, A27C, C31A
DNA 1: CAATCTGAATTCCGGTCTCCC
DNA 2: TGGTGGCTACGACGGGATT
B13: GUAGCCA (DNA:RNA)
RNA: B4 RNA with A26U, U29C, C31A
DNA 1: CAATCTGAATTCCGGTCTCCC
DNA 2: TGGTGGCTACGACGGGATT
B14: ACACUGG (DNA:RNA)
RNA: B4 RNA with G25A, A26C, G28C, C30G, C31G
DNA 1: CAATCTGAATTCCGGTCTCCC
DNA 2: TGGTGGCTACGACGGGATT
B15: CCCCAGA (DNA:RNA)
RNA: B1 RNA with U26C, A28C, C29A, A30G, U31A
DNA 1: CAATCTGAATTCCGGTCTCCC
DNA 2: TGGTGGCTACGACGGGATT
B16: UAAACAG (DNA:RNA)
RNA: B1 RNA with C25U, U26A, C27A, U31G
DNA 1: CAATCTGAATTCCGGTCTCCC
DNA 2: TGGTGGCTACGACGGGATT
B17: CACGGCC (DNA:RNA)
RNA: B4 RNA with G25C, A27C, U29G
DNA 1: CAATCTGAATTCCGGTCTCCC
DNA 2: TGGTGGCTACGACGGGATT
B18: GUCGGCC (DNA:RNA)
RNA: B4 RNA with A26U, A27C, U29G
DNA 1: CAATCTGAATTCCGGTCTCCC
DNA 2: TGGTGGCTACGACGGGATT
B19: GCCUCGU (DNA:RNA)
RNA: B1 RNA with C25G, U26C, A28U, A30G
DNA 1: CAATCTGAATTCCGGTCTCCC
DNA 2: TGGTGGCTACGACGGGATT
B20: GCCUUUU (DNA:RNA)
RNA: B1 RNA with C25G, U26C, A28U, C29U, A30U
DNA 1: CAATCTGAATTCCGGTCTCCC
DNA 2: TGGTGGCTACGACGGGATT
B21: GCCUUGU (DNA:RNA)
RNA: B1 RNA with C25G, U26C, A28U, C29U, A30G
DNA 1: CAATCTGAATTCCGGTCTCCC
DNA 2: TGGTGGCTACGACGGGATT
B22: GCCUUCA (DNA:RNA)
RNA: B4 RNA with A26C, A27C, G28U, C31A
DNA 1: CAATCTGAATTCCGGTCTCCC
DNA 2: TGGTGGCTACGACGGGATT
B23: GCUUGCC (DNA:RNA)
RNA: B4 RNA with A26C, A27U, G28U, U29G
DNA 1: CAATCTGAATTCCGGTCTCCC
DNA 2: TGGTGGCTACGACGGGATT
B24: GCCUUGC (DNA:RNA)
RNA: B4 RNA with A26C, A27C, G28U, C30G
DNA 1: CAATCTGAATTCCGGTCTCCC
DNA 2: TGGTGGCTACGACGGGATT
B25: GGCGGCC (DNA:RNA)
RNA: B4 RNA with A26G, A27C, U29G
DNA 1: CAATCTGAATTCCGGTCTCCC
DNA 2: TGGTGGCTACGACGGGATT
B26: GCCUUGA (DNA:RNA)
RNA: B4 RNA with A26C, A27C, G28U, C30G, C31A
DNA 1: CAATCTGAATTCCGGTCTCCC
DNA 2: TGGTGGCTACGACGGGATT
B27: GCCUUAA (DNA:RNA)
RNA: B1 RNA with C25G, U26C, A28U, C29U, U31A
DNA 1: CAATCTGAATTCCGGTCTCCC
DNA 2: TGGTGGCTACGACGGGATT
B28: GCCUGCG (DNA:RNA)
RNA: B4 RNA with A26C, A27C, G28U, U29G, C31G
DNA 1: CAATCTGAATTCCGGTCTCCC
DNA 2: TGGTGGCTACGACGGGATT
B29: GGCCUUG (DNA:RNA)
RNA: B4 RNA with A26G, A27C, G28C, C30U, C31G
DNA 1: CAATCTGAATTCCGGTCTCCC
DNA 2: TGGTGGCTACGACGGGATT

target: T1, RBFOX1 RRM RbFoxmut (Fox-RRM*); assay: EMSA; HiTS-Eq, 1 nM pool, 10 min; buffer printed only for the single-RNA assays: 10 mM Tris pH 7.5, 150 mM NaCl, 3.4 mM EDTA, 0.001% NP-40, 30 C; settings: tags: His6 N-terminal (pET28a); label: 5' 32P
Method in brief: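 These values rest on relative association constants, computed from read-count changes of each RNA species versus the control reaction and normalised to the cognate motif. Reads came from free RNA recovered by 8% native PAGE after purified RbFox RRM (wild type or mutant) at increasing concentrations was equilibrated for 10 min in 50 µL with 1 nM of a 5′-radiolabelled pool with 7 randomized nucleotides and DNA-annealed flanks.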

| Binder | binding signal |
| --- | --- |
| B1 | 0.0911 KA relative to UGCAUGU |
| B2 | 0.106 KA relative to UGCAUGU |
| B3 | 0.0659 KA relative to UGCAUGU |
| B4 | 0.0491 KA relative to UGCAUGU |
| B5 | 0.116 KA relative to UGCAUGU |
| B6 | 0.112 KA relative to UGCAUGU |
| B7 | 0.117 KA relative to UGCAUGU |
| B8 | 0.0776 KA relative to UGCAUGU |
| B9 | 0.65 KA relative to UGCAUGU |
| B10 | 0.15 KA relative to UGCAUGU |
| B11 | 0.737 KA relative to UGCAUGU |
| B12 | 0.111 KA relative to UGCAUGU |
| B13 | 0.082 KA relative to UGCAUGU |
| B14 | 0.123 KA relative to UGCAUGU |
| B15 | 0.0916 KA relative to UGCAUGU |
| B16 | 0.0612 KA relative to UGCAUGU |
| B17 | 0.18 KA relative to UGCAUGU |
| B18 | 0.214 KA relative to UGCAUGU |
| B19 | 0.224 KA relative to UGCAUGU |
| B20 | 0.0724 KA relative to UGCAUGU |
| B21 | 0.714 KA relative to UGCAUGU |
| B22 | 0.146 KA relative to UGCAUGU |
| B23 | 0.239 KA relative to UGCAUGU |
| B24 | 0.387 KA relative to UGCAUGU |
| B25 | 0.16 KA relative to UGCAUGU |
| B26 | 0.561 KA relative to UGCAUGU |
| B27 | 0.0981 KA relative to UGCAUGU |
| B28 | 0.172 KA relative to UGCAUGU |
| B29 | 0.478 KA relative to UGCAUGU |
